Growth data for eleven compounds are collected here from PubChem BioAssay (NCI).

The panel holds about 83,000 compounds, 20% with a hit somewhere; the sample as a whole holds those more often.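 In brief: 96-well plates, 48 h treatment, single concentration, percent growth endpoint.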 A number with no mark means an inactive call. Calls of active or inactive are those of the source. The calls were made as follows: active = growth percent below 10; inactive = the rest.

Test in all cases: NCI-60 one-dose screen, 48 h (100 = growth as untreated, 0 = no growth, -100 = all killed)
One test relates to SR leukemia. Particulars: 10 µM unless noted.
A further test relates to OVCAR-8 ovarian. Particulars: 10 µM unless noted.
Another test has as its system OVCAR-5 ovarian. Particulars: 10 µM unless noted.
The next test concerns OVCAR-4 ovarian. Particulars: 10 µM unless noted.
The next test concerns SK-OV-3 ovarian. Particulars: 10 µM unless noted.
Another test deals with IGROV1 ovarian. Particulars: 10 µM unless noted.
For another test, the system named is OVCAR-3 ovarian. Conditions: 10 µM unless noted.
A further test concerns HS 578T breast. Particulars: 10 µM.
The next test has as its system NCI/ADR-RES ovarian. Particulars: 10 µM unless noted.
A further test relates to T-47D breast. Conditions: 10 µM unless noted.
Another test concerns BT-549 breast. Conditions: 10 µM unless noted.
In another test the test system is MDA-MB-435 melanoma. Particulars: 10 µM unless noted.
A further test has as its system SW-620 colon. Particulars: 10 µM unless noted.
The next test has as its system MCF7 breast. Particulars: 10 µM unless noted.
The subject of a further test is HCT-116 colon. Particulars: 10 µM unless noted.
In the next test the test system is HCC-2998 colon. Conditions: 10 µM.
A further test has as its system KM12 colon. Particulars: 10 µM unless noted.
In a further test the test system is RPMI-8226 leukemia. Particulars: 10 µM unless noted.

With `CCN(CC)CCNc1ccc(N=Nc2cnc3ccccc3c2)c2ccccc12`, the growth with SR leukemia was -53.1% (active); with OVCAR-8 ovarian it was -90.1% (active); in the test with OVCAR-5 ovarian, -86.6% (active); in the test with OVCAR-4 ovarian, -25.3% (active); in the test with SK-OV-3 ovarian, -77.2% (active); with IGROV1 ovarian it was -92.8% (active). In addition, the growth with OVCAR-3 ovarian is -73.2% (active); in the test on HS 578T breast, -73.9% (active); in the test on NCI/ADR-RES ovarian, -40% (active); in the test with T-47D breast it was -38.8% (active); with BT-549 breast it was 27.5%; in the test on MDA-MB-435 melanoma, -33.2% (active). Besides, the growth is -84.4% (active) in the test on SW-620 colon; -79.2% (active) with MCF7 breast; -94.8% (active) in the test with HCT-116 colon; -95.4% (active) in the test on HCC-2998 colon; -87.3% (active) in the test on KM12 colon.

As for `Clc1ccc2c(NCCCNCc3ccc4c(c3)OCO4)ccnc2c1`, the growth with SR leukemia is -22.9% (active); in the test with RPMI-8226 leukemia, 22%; in the test with OVCAR-8 ovarian it was 30.7%; with OVCAR-5 ovarian it was 85.8%; with OVCAR-4 ovarian, 59.1%; in the test with OVCAR-3 ovarian, 63.7%. For the same compound, the growth in the test on HS 578T breast is 78.9%; in the test with NCI/ADR-RES ovarian, 74.3%; with T-47D breast it was -0.471% (active); with BT-549 breast, 51.5%; in the test with MDA-MB-435 melanoma, -34.6% (active); with SW-620 colon, 28.9%. The growth in the test with MCF7 breast is 31.5%; in the test on HCT-116 colon it was 36.5%; in the test with HCC-2998 colon it was 5.99% (active); in the test on KM12 colon it was 65.4%.

Turning to `Oc1ccc(/C=N/Nc2nnc(N/N=C/c3ccc(O)cc3O)c3ccccc23)c(O)c1`, the growth is -26.1% (active) in the test on SR leukemia; -60% (active) in the test with OVCAR-8 ovarian; 1.16% (active) in the test on OVCAR-5 ovarian; -9.22% (active) in the test on OVCAR-4 ovarian; -15.4% (active) in the test on SK-OV-3 ovarian; -2.51% (active) in the test with IGROV1 ovarian. For the same compound, the growth was -34.1% (active) in the test on OVCAR-3 ovarian; -76.8% (active) in the test on HS 578T breast; -11.1% (active) in the test on NCI/ADR-RES ovarian; -53.2% (active) in the test with T-47D breast; -23.6% (active) in the test on BT-549 breast; -6.07% (active) in the test with MDA-MB-435 melanoma. Moreover, the growth with SW-620 colon is -1.28% (active); in the test on MCF7 breast, -57.2% (active); in the test on HCT-116 colon, -44.1% (active); in the test with KM12 colon, -73.2% (active).

With `CC(=Nc1ccccc1)C1=C(O)C(Cc2ccccc2)NC1=O` (stereo not given), the growth with SR leukemia is -12% (active); in the test on OVCAR-8 ovarian, -50.4% (active); in the test with OVCAR-5 ovarian it was 18.9%; in the test on OVCAR-4 ovarian, 39.6%; in the test on SK-OV-3 ovarian it was 16.8%; with IGROV1 ovarian, 6.28% (active). In addition, the growth in the test with OVCAR-3 ovarian is -42.4% (active); in the test with HS 578T breast, -15.3% (active); in the test with NCI/ADR-RES ovarian, -8.97% (active); in the test with T-47D breast, 67.6%; with MDA-MB-435 melanoma, -27.3% (active); with SW-620 colon it was 19.3%. The growth was 2.49% (active) with HCT-116 colon, -20.6% (active) with HCC-2998 colon and -46.3% (active) with KM12 colon.

`COC(=O)c1[nH]cnc1/N=N/N(C)CCO`: the growth with SR leukemia was 75.4%; in the test on OVCAR-8 ovarian, 109%; with OVCAR-5 ovarian, 92.9%; with OVCAR-4 ovarian, 105%; in the test with SK-OV-3 ovarian, 98.3%; in the test with IGROV1 ovarian it was 109%. Besides, the growth in the test with OVCAR-3 ovarian is 99%; with HS 578T breast, -26.7% (active); in the test with NCI/ADR-RES ovarian, 95.9%; in the test on T-47D breast, 91.1%; in the test on BT-549 breast, 98.4%; with MDA-MB-435 melanoma, 112%. Moreover, the growth in the test on SW-620 colon is 102%; in the test on MCF7 breast it was 96%; in the test with HCT-116 colon it was 93.5%; in the test with KM12 colon, 106%.

Consider `Nc1cc2c(cc1Br)-c1c(C(=O)O)cccc1C2O` (stereo not given), for which the growth in the test with SR leukemia is 109%; in the test with OVCAR-8 ovarian it was 107%; in the test on OVCAR-5 ovarian, 102%; in the test on OVCAR-4 ovarian, 103%; in the test with SK-OV-3 ovarian, 110%; in the test with IGROV1 ovarian it was 98.6%. For the same compound, the growth with OVCAR-3 ovarian is 147%; in the test on HS 578T breast, 143%; in the test with NCI/ADR-RES ovarian, 118%; with T-47D breast it was 105%; in the test with BT-549 breast it was 114%; in the test with MDA-MB-435 melanoma, 105%. Also, the growth in the test with SW-620 colon was 110%; with MCF7 breast it was 95.4%; in the test on HCT-116 colon, 96.4%; in the test with HCC-2998 colon it was 112%; in the test on KM12 colon it was 99.3%.

With `CC(C)NC[C@@H](C(=O)N1CCN(c2ncnc3c2[C@H](C)C[C@H]3O)CC1)c1ccc(Cl)cc1`, the growth is 45.5% with SR leukemia; 61.2% with RPMI-8226 leukemia; 68.3% in the test on OVCAR-8 ovarian; 54.4% with OVCAR-5 ovarian; 77.5% in the test on OVCAR-4 ovarian; 0.674% (active) in the test with IGROV1 ovarian. Further, the growth with OVCAR-3 ovarian was 49.7%; in the test on NCI/ADR-RES ovarian, 84.2%; in the test with T-47D breast, -9.42% (active); with BT-549 breast, 25.2%; in the test on MDA-MB-435 melanoma it was 68.2%; in the test with SW-620 colon, 71.4%. Also, the growth in the test on MCF7 breast was 30.9%; in the test with HCT-116 colon it was 61.4%; with KM12 colon, 18.9%.

Regarding `C=CC(=O)Nc1cccc(Nc2nc(Nc3ccc(N4CCN(C(C)=O)CC4)cc3OC)ncc2C(F)(F)F)c1`, the growth in the test on SR leukemia was 1.68% (active); with RPMI-8226 leukemia, 16.8%; in the test with OVCAR-8 ovarian, 18.9%; in the test with OVCAR-5 ovarian it was 13.4%; with OVCAR-4 ovarian, 10.5%; in the test with IGROV1 ovarian, -29.9% (active). Besides, the growth in the test with OVCAR-3 ovarian was 19.5%; with NCI/ADR-RES ovarian, 21.3%; in the test with T-47D breast, -5.01% (active); in the test on BT-549 breast, 19.7%; with MDA-MB-435 melanoma it was 23.1%; in the test on SW-620 colon it was 2.57% (active). For the same compound, the growth in the test with HCT-116 colon was 12%; in the test with HCC-2998 colon, 34.7%; in the test with KM12 colon, 15.7%.

Regarding `N#Cc1ccc(-n2nnc3ccccc32)cc1C#N`, the growth in the test on RPMI-8226 leukemia is 101%; with OVCAR-8 ovarian it was 99%; in the test with OVCAR-5 ovarian, 110%; in the test on OVCAR-4 ovarian, 110%; with SK-OV-3 ovarian, 98.8%; in the test with IGROV1 ovarian, 104%. Also, the growth is 101% in the test on OVCAR-3 ovarian; 105% with HS 578T breast; 101% in the test with NCI/ADR-RES ovarian; 86.3% in the test with T-47D breast; 106% in the test on BT-549 breast; 85.3% with MDA-MB-435 melanoma. For the same compound, the growth in the test on SW-620 colon is 94.4%; in the test on HCT-116 colon it was 102%; in the test with HCC-2998 colon, 104%; in the test with KM12 colon, 96.4%.

`O=C(COc1ccc(/C=C2\Cc3ccc(Cl)cc3C2=O)cc1)Nc1nccs1`: the growth in the test with SR leukemia is 148%; with RPMI-8226 leukemia, 91.7%; in the test with OVCAR-5 ovarian, 100%; with OVCAR-4 ovarian, 90%; with SK-OV-3 ovarian it was 108%; in the test with OVCAR-3 ovarian, 103%. In addition, the growth in the test on HS 578T breast is 101%; in the test on NCI/ADR-RES ovarian, 86.7%; in the test on T-47D breast it was 85.2%; in the test on BT-549 breast it was 106%; with MDA-MB-435 melanoma, 113%; in the test with SW-620 colon it was 106%. The growth in the test on MCF7 breast was 89%; in the test with HCT-116 colon it was 91.3%; with KM12 colon, 115%.

Take `CCOC(=O)Sc1ncnc2nc[nH]c12`: the growth in the test with SR leukemia was 9.18% (active); with OVCAR-8 ovarian it was 18.5%; in the test with OVCAR-5 ovarian, 47.2%; in the test on OVCAR-4 ovarian, 35.1%; in the test on SK-OV-3 ovarian, 23.9%; in the test with IGROV1 ovarian it was 45.1%. The growth in the test on OVCAR-3 ovarian was 26.4%; in the test with HS 578T breast, 76.2%; in the test with NCI/ADR-RES ovarian, 37%; in the test with T-47D breast it was 34.7%; with BT-549 breast it was 50.7%; with MDA-MB-435 melanoma, 33.3%. In addition, the growth in the test with SW-620 colon is 68.5%; in the test on MCF7 breast it was 18.7%; with HCT-116 colon it was 31.2%; in the test with HCC-2998 colon, 26.4%; with KM12 colon, 59.3%.
